Tests used:
Assay in all cases: log2 ratio of Biotin-Ahx-Ub-VS probe labelling (fragment/DMSO); higher = less target engagement (more negative = stronger competition), active = hit call of the paper (q ≤ 0.05, log2 ratio ≤ -1)
Conditions in all cases: compound concentration: 200 uM; treatment time: 3 h
[1] = target: T1, USP19 (UniProt O94966)
T1 sequence (whole entry): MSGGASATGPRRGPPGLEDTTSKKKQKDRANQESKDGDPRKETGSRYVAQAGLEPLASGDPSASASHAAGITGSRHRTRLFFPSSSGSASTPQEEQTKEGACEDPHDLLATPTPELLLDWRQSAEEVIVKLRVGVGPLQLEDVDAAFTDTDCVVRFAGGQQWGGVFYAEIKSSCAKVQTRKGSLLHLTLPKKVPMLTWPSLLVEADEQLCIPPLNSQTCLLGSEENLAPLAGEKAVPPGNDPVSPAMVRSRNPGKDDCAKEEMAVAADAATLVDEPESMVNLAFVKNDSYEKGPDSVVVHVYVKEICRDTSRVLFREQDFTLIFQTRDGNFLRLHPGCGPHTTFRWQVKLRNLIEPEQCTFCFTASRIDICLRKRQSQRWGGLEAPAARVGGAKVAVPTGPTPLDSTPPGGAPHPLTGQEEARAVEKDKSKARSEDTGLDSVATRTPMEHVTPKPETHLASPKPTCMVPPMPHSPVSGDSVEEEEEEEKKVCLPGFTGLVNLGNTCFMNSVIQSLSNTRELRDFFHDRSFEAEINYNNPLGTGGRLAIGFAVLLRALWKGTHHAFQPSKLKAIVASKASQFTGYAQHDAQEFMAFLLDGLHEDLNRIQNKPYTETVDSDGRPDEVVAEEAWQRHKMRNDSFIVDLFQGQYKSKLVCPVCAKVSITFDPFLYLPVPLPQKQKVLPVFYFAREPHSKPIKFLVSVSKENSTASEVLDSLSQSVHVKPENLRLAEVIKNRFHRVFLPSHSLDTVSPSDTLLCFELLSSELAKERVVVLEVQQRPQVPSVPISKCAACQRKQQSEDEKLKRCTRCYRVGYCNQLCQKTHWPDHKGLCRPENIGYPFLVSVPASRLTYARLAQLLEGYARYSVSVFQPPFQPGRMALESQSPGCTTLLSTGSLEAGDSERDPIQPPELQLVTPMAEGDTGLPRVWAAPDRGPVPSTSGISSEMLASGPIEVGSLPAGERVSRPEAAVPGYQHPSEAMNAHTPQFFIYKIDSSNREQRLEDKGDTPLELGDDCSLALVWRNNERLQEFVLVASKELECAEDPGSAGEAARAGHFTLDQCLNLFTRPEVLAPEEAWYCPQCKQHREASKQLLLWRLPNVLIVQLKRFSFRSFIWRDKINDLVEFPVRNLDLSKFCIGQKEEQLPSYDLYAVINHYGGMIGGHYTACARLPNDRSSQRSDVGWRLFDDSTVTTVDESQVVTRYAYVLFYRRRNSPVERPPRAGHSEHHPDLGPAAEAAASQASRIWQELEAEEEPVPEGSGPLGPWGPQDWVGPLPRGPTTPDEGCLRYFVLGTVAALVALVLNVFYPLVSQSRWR
How it was run: (§1)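 HEK293T lysate, 495 µg per sample in Tris/CHAPS/IGEPAL buffer with protease inhibitors, was treated in triplicate with fragment at 200 µM or vehicle for 3 h and then with Biotin-Ahx-Ub-VS at 0.5 µM final for 1 h. Labelled DUBs were NeutrAvidin-enriched, digested with LysC and trypsin, and run by diaPASEF LC-MS/MS. Spectronaut label-free quantities were global-median-normalised, and values are average log2 fragment/vehicle ratios by unpaired t-test on proteins with ≥2 unique peptides.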

[2] = target: T2, USP22 (UniProt Q9UPT9)
T2 sequence (whole entry): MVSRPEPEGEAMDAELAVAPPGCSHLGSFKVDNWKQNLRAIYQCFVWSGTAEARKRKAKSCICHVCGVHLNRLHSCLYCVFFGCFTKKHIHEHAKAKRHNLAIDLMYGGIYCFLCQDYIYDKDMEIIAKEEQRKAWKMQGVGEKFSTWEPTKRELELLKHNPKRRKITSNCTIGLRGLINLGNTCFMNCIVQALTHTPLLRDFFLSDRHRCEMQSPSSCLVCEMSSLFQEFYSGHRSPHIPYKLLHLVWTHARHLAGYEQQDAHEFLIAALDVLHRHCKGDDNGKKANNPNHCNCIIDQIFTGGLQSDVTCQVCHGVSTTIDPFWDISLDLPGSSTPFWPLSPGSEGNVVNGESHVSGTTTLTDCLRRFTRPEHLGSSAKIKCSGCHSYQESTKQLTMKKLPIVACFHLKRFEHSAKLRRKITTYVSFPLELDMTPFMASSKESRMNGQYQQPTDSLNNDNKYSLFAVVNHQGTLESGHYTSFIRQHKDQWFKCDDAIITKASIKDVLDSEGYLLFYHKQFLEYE
How it was run: as §1

[3] = target: USP24 (UniProt Q9UPU5)
USP24, sequence (Q9UPU5 whole entry): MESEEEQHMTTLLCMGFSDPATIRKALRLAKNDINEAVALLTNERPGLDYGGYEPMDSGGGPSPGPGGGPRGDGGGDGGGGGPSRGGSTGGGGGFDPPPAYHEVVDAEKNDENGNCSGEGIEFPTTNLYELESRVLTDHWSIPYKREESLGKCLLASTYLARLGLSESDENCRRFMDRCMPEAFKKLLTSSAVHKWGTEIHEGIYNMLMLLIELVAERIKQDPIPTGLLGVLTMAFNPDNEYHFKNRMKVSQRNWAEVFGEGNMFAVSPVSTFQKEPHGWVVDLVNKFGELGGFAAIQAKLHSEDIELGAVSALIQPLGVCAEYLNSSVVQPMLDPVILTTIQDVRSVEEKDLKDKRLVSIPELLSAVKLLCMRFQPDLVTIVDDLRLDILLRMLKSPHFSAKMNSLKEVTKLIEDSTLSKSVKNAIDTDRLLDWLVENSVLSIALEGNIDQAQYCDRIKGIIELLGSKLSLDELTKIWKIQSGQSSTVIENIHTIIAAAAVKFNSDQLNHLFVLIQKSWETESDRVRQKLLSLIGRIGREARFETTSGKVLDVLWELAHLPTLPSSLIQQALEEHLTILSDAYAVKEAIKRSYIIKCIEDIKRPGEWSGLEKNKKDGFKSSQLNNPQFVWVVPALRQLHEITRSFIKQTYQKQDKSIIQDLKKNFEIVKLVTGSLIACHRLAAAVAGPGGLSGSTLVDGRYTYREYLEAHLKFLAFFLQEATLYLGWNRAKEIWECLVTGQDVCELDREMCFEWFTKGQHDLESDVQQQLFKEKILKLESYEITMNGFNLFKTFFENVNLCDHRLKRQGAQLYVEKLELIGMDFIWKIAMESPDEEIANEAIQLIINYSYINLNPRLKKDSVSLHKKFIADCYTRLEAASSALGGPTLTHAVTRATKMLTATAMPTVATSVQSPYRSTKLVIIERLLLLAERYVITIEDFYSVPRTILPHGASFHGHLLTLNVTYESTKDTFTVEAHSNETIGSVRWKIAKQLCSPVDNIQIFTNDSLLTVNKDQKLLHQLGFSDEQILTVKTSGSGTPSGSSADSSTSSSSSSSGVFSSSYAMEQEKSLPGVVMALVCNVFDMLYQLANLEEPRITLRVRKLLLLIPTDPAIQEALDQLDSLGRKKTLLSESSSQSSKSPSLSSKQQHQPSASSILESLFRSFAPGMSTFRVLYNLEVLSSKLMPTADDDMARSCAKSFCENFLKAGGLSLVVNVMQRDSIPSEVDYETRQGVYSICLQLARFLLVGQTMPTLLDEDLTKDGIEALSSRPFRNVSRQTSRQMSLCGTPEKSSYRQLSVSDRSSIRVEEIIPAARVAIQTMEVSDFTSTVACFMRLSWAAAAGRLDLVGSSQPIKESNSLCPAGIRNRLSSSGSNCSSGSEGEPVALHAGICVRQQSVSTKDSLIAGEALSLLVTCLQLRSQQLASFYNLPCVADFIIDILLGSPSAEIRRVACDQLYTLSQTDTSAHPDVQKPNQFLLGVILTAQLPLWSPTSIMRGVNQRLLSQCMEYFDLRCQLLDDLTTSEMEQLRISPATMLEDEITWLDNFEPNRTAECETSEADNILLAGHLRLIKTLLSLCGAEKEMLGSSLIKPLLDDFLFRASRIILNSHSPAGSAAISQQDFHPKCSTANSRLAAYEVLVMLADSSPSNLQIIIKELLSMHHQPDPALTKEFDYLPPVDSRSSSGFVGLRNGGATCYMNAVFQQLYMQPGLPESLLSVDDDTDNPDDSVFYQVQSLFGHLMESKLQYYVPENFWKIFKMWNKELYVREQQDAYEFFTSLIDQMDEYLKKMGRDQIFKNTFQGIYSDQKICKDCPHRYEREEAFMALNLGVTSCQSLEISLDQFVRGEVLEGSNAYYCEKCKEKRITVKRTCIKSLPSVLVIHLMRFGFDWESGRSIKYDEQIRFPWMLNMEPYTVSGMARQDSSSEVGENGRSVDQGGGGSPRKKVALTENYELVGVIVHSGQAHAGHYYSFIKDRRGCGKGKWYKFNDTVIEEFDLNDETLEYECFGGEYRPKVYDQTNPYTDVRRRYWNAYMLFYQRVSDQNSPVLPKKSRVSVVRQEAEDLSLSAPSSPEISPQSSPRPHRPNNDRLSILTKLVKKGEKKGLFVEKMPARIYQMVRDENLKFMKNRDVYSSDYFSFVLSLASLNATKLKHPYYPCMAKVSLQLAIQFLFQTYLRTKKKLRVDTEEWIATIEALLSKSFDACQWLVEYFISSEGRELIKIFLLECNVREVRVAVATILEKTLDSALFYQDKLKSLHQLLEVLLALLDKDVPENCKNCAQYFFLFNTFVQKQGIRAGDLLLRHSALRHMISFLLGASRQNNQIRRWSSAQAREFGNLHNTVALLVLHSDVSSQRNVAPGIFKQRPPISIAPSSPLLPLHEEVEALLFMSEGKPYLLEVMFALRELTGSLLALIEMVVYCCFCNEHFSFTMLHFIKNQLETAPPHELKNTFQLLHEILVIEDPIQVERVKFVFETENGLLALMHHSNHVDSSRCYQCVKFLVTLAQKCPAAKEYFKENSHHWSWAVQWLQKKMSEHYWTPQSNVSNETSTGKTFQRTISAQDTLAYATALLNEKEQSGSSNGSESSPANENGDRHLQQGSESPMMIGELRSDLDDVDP
How it was run: as §1

[4] = target: T3, USP25 (UniProt Q9UHP3)
T3 sequence (whole entry): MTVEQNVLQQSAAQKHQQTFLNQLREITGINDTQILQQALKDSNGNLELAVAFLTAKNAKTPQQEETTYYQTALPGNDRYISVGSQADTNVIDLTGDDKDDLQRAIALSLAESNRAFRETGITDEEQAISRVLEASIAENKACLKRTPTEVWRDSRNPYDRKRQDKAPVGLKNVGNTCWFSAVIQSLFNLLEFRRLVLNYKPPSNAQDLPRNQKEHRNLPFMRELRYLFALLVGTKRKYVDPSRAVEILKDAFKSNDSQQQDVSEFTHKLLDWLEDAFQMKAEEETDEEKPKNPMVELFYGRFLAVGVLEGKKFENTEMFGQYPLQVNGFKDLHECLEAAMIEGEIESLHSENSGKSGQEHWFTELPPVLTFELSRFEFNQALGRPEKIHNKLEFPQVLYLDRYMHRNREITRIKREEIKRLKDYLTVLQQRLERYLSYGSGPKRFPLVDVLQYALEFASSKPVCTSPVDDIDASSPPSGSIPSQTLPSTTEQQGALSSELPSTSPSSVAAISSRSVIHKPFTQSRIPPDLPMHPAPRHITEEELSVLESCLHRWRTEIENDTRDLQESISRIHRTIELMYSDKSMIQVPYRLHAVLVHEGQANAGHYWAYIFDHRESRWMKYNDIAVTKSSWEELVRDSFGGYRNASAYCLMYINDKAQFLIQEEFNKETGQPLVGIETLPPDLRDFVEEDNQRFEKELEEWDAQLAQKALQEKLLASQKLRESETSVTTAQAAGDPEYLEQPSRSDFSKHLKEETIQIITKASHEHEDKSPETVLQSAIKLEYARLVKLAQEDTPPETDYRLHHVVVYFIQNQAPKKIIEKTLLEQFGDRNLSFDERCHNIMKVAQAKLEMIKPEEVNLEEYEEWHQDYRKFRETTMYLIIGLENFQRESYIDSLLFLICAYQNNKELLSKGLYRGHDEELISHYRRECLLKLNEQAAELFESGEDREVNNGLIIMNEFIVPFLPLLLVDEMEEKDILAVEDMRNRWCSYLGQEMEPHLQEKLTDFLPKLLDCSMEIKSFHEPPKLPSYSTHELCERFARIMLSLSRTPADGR
How it was run: as §1

[5] = target: T4, USP28 (UniProt Q96RU2)
T4 sequence (whole entry): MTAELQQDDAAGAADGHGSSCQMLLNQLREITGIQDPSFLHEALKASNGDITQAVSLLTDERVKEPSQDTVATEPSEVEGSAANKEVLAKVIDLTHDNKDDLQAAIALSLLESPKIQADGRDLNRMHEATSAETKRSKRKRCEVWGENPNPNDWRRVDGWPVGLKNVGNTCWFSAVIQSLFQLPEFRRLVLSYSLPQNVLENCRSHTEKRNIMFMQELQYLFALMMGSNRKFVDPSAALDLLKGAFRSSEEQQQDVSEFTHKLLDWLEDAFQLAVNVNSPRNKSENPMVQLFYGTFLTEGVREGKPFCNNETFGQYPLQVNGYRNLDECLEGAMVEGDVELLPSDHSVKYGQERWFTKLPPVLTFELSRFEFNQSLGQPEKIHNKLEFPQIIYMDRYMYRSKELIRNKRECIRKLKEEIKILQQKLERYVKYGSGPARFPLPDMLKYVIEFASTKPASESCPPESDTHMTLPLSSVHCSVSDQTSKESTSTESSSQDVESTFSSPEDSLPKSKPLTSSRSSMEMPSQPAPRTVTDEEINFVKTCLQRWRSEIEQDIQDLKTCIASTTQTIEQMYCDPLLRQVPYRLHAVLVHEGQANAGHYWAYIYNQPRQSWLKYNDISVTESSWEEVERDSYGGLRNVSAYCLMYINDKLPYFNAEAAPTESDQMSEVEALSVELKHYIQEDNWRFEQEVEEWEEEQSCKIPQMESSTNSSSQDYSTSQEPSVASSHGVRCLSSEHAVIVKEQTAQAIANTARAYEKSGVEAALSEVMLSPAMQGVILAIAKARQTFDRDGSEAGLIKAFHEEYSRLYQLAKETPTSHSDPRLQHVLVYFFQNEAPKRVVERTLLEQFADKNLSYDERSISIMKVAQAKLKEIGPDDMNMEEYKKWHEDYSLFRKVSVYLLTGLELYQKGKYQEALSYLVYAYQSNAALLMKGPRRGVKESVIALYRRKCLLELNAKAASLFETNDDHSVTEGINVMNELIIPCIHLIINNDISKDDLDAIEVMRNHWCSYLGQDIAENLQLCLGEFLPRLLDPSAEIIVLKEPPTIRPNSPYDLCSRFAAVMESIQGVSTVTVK
How it was run: as §1

Measured: log2 ratio of Biotin-Ahx-Ub-VS probe labelling

CC(O)CC1CCN(C(=O)CCl)CC1 (stereo not given)
inactive: [1] -0.322 | [2] 0.037 | [3] -0.234 | [4] -0.398 | [5] -0.223
